# Screens from PubChem BioAssay.
# TDP1 inh = inhibitors of human tyrosyl-DNA phosphodiesterase TDP1; Q9NUW8; recombinant TDP1, AlphaScreen DNA substrate cleavage; Potency, µM (series often up to 130 µM), for inactives: at the top dose activity change, negative = inhibition, actives largely listed as inhibitors; 350,000 compounds, 0.28% hits; also: potency is read from the fitted curve at half-maximal effect; % is scaled to controls: 0 for no effect and ±100 for the full control effect; nearly all actives have a fitted effect of over 40% in size
#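 Compounds were preincubated with Tdp1 (1 nM final) for 15 min at room temperature before substrate (15 nM final) started a 5 min reaction; beads (10 ug/ml final) were then added for 10 min before AlphaScreen detection.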
# POLB inh = inhibitors of human DNA polymerase beta; P06746; Pol beta primer extension/strand displacement, fluorescence kinetic; Potency, µM (highest dose often 114 µM), inactives show at the top dose activity change, negative = inhibition, most hits filed as inhibitors; 340,000 compounds, 1.3% hits; AID 485314; also: potency is read from the fitted curve at half-maximal effect; % is scaled to controls: 0 for no effect and ±100 for the full control effect
#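 Values derive from four-parameter Hill fits of normalized kinetic data: reads at 0 and 10 min following addition of 50 nM substrate to 10 nM Pol beta preincubated 15 min with compound.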
# Pol kappa inh-1 = inhibitors of human DNA polymerase kappa | purified Pol kappa, fluorescent DNA synthesis assay, 10 min | Potency, µM (highest dose often 107 µM), inactives show at the top dose activity, negative = inhibition, usual class: inhibitors | 400,000 compounds, 0.53% hits | AID 588579; also: potency is read from the fitted curve at half-maximal effect; % is scaled to controls: 0 for no effect and ±100 for the full control effect
#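 Here, compound and 10 nM enzyme are combined for 15 min at room temperature; adding 50 nM substrate (final) starts DNA synthesis, tracked by fluorescence at 0 and 10 min against buffer-only wells.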
# Pol iota inh = inhibitors of human DNA polymerase iota; AID 588590; Q9UNA4; Pol iota fluorescent replication assay, 10 min; Potency, µM (top dose mostly 115 µM), without a hit: top-dose activity, negative = inhibition, hits mostly inhibitors; 390,000 compounds, 1% hits; also: potency is read from the fitted curve at half-maximal effect
#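 Fluorescent replication assay read twice, at 0 min and 10 min after adding 50 nM (final) substrate. Enzyme (10 nM) and compounds were first incubated 15 min at room temperature; enzyme-free buffer wells were negative controls.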
# Pol eta inh-1 = DNA polymerase eta (human) inhibition. 390,000 compounds, 1.2% hits. Potency, µM (top dose mostly 114 µM), for the others: top-dose activity change, negative = inhibition, usual class: inhibitors. Q9Y253. AID 588591. recombinant Pol eta, fluorescent DNA replication assay; also: potency is read from the fitted curve at half-maximal effect; % is scaled to controls: 0 for no effect and ±100 for the full control effect
# Target sequence (Q9Y253 whole entry, looked up): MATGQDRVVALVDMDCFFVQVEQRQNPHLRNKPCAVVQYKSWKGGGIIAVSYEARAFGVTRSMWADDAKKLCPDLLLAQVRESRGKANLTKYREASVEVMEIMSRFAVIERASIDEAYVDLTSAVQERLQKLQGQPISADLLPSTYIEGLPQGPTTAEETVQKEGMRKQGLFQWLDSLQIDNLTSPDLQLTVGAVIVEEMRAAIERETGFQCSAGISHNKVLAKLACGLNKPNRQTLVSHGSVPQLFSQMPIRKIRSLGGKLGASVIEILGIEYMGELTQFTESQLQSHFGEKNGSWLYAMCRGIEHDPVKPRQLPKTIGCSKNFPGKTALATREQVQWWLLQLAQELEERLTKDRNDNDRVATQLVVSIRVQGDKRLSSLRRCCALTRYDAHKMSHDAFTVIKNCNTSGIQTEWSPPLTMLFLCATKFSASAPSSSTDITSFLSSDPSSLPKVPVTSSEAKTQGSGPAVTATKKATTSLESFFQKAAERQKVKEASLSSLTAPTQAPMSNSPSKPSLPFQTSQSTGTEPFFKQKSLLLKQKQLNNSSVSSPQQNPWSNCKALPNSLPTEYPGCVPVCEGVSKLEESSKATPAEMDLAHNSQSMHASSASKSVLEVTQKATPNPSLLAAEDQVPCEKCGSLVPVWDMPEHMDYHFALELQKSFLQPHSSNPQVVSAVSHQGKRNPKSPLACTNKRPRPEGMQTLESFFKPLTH
#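 Pol eta (10 nM) was preincubated with compounds for 15 min at room temperature, after which fluorescent replication substrate (50 nM final) was added to start the reaction. Fluorescence was read kinetically at 0 and 10 min.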
# GALK confirm = confirmation of human galactokinase (GALK) inhibitors. shares compounds with Pol eta inh-1. purified GALK, Kinase-Glo ATP depletion luminescence. Potency, µM (series often up to 115 µM), without a hit: at the top dose activity, negative = inhibition, actives largely listed as inhibitors. 150 compounds, 70% hits. AID 2015
# Redox cycling = counter-screen for GALK inhibitors: redox cycling H2O2 generation; shares compounds with Pol eta inh-1; Phenol red-HRP H2O2 redox cycling, absorbance 600 nm; Potency, µM (doses to about 115 µM), without a hit: top-dose activity change, negative = H2O2 signal, usual class: inhibitors; 150 compounds, 40% hits; AID 2035
# HEK293 viability = reduces HEK-293 cell viability in GALK counter-screen; shares compounds with Pol eta inh-1; HEK-293 viability, ATP luminescence (CellTiter-Glo), 24/48 h; Potency, µM (titrated, usually from 46.1 µM), inactives show at the highest dose activity change, negative = cytotoxicity, actives largely listed as inhibitors; 170 compounds, 10% hits; AID 2547; also: potency is read from the fitted curve at half-maximal effect; % is scaled to controls: 0 for no effect and ±100 for the full control effect
# Pol kappa inh-2 = Pol kappa (human) inhibition, cherry-pick confirmation. shares compounds with Pol eta inh-1. purified Pol-kappa, fluorescent strand-displacement substrate. Potency, µM, actives largely listed as inhibitors. 920 compounds, 76% hits; also: potency is read from the fitted curve at half-maximal effect
# Pol eta inh-2 = Pol eta (human) inhibition, cherry-pick confirmation; AID 720502; shares compounds with Pol eta inh-1; Pol eta primer extension, TAMRA/BHQ fluorescence, 10 min; Potency, µM, hits mostly inhibitors; 2,600 compounds, 64% hits; also: potency is read from the fitted curve at half-maximal effect
# * hit, by the source's call; u = inconclusive; x = no result shown; [ ] = dose if it differs, or a comment. In the library only some 2.4% were active in any assay of this set; here they are far more common. Calls follow the shape of the dose curve; as a rule, active = well fitted curve in the direction sought with a large enough effect; inconclusive = small, poorly fitted or top-dose-only effect, or another doubt; inactive = no such curve, though single readings can be large; an effect the other way counts as inactive or inconclusive.
SMILES,TDP1 inh,POLB inh,Pol kappa inh-1,Pol iota inh,Pol eta inh-1,Pol eta inh-2,others
O=C1NC(=O)N(c2ccccc2F)C(=O)/C1=C/c1ccc(Sc2nc3ccccc3[nH]2)o1,2%,22µM*,22µM*,u,20µM*,30*,Pol kappa inh-2=27*
Cc1cccc(OCCn2cccc2/C=C2/C(=O)NC(=O)N(Cc3ccco3)C2=O)c1,-10%,32µM*,28µM*,8.9µM*,22µM*,76*,
CCBr,4%,x,x,x,x,x,
Cc1cc(/C=C2/C(=O)NC(=O)N(c3ccc(Br)cc3)C2=O)c(C)n1C,-1%,-29%,-12%,-18%[58.9 µM],-11%,x,
COc1ccc(CCN)cc1O,3%,9%[57.1 µM],-1%,-5%[58.9 µM],-3%[57.1 µM],x,
CC1=C(O)C(=O)[C@@H]2O[C@@H]2C1=O,-9%,x,-4%[19.4 µM],x,x,x,
CCOc1ccc(-n2c(/C=C/c3ccccc3)nc3ccccc3c2=O)cc1,3%,0%,-9%[60.1 µM],5%,-13%,x,
COc1ccc(CN2C(=O)NC(=O)/C(=C\c3cc(OC)c(OC)c(OC)c3)C2=O)cc1,5%,-12%,-2%,u,-10%,x,
COc1ccccc1N1C(=O)NC(=O)/C(=C/c2ccc([N+](=O)[O-])s2)C1=O,-5%,u,40µM*,u,18µM*,38*,
O=NN(c1ccccc1)c1ccccc1,9%,x,x,x,x,x,
Cc1cc(C)cc(N2C(=O)NC(=O)/C(=C\c3cccn3-c3ccccc3)C2=O)c1,-2%,-3%,-17%,u,-5%,x,
CN1C(=O)C(=Cc2ccc(N3CCCCC3)o2)C(=O)N(C)C1=S,-7%,11%,-10%,-6%,u,x,
Nc1nonc1C(=O)N/N=C/c1ccc([N+](=O)[O-])o1,-2%,u,u,32µM*,20µM*,u,
Cc1ccc(S(=O)(=O)N2CCN(Cc3ccsc3)CC2)cc1,7%,0%,-12%,37%,u,x,
NCCc1cc(O)c(O)cc1O,0.25µM*,x,0.71µM*,1.4µM*,56µM*,67*,
COc1ccc(N2C(=O)NC(=O)/C(=C\c3ccc([N+](=O)[O-])s3)C2=O)cc1,-1%,u,50µM*,u,18µM*,27*,
CCN(CC)c1ccc(/C=C2\C(=O)NC(=S)N(c3ccc(OC)cc3OC)C2=O)o1,x,x,-6%,89%,-15%,x,
O=C1NC(=S)N(Cc2ccco2)C(=O)/C1=C\c1cccs1,x,1.1µM*,x,x,x,x,GALK confirm=u;Redox cycling=2%;HEK293 viability=-2%
CCN1C(=O)C(=C2C=C(C)N(Cc3ccco3)C(C)=C2)C(=O)N(CC)C1=S,-1%,3%,-5%,37%,-17%,x,
COc1ccc(N2C(=O)NC(=O)/C(=C/c3ccc(N4CCOCC4)cc3)C2=O)cc1,3%,-2%,x,x,x,x,
CC(C)c1ccc(N2C(=O)NC(=O)/C(=C\c3cnc(-c4ccccc4)nc3)C2=O)cc1,-8%,24%,-10%,-10%,-4%,x,
CC(C)c1ccc(N2C(=O)NC(=O)/C(=C\C=C\c3ccco3)C2=O)cc1,2%,u,40µM*,8.9µM*,20µM*,76*,
COc1ccc(CN2CCN(C(=O)Cn3c(=O)oc4cc(Cl)ccc43)CC2)c(OC)c1OC,x,-19%,12%,18%,u,x,
CCn1nc(-c2cccs2)nc2c(=O)n(C)c(=O)nc1-2,2%,1%,-12%,-154%,0.79µM*,x,GALK confirm=0.21µM*;Redox cycling=0.27µM*;HEK293 viability=u
